CHX counter = counter-screen for Shiga toxin inhibitors: cycloheximide protein synthesis inhibition | max response, % | 300,000 tested, 12% active | cell reporter, cycloheximide protein synthesis inhibition counterscreen | AID 2314; in the data active = max response mostly above about 13%, no sharp cut-off; inactive = mostly below about 14%; note: read at 38.3 µM for the half of the compounds with a filed dose
NS1 inh = blocks influenza NS1 protein function; 270,000 tested, 0.4% active; Potency, µM (titrated, usually from 46.1 µM); AID 2326; calls by dose curve; note: actives are rising curves; nearly all actives have a fitted effect of over 50% in size
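A cell-based growth assay was used: compounds that relieve NS1-induced slow growth of budding yeast raise OD600. Assay medium was yeast nitrogen base with ammonium sulphate and -URA supplement, pH 6.0, with 2% galactose.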
Pf growth 48h = P. falciparum growth inhibition at 48 hours (one generation). 310,000 tested, 5.9% active. Potency, µM (highest dose often 28.7 µM), most hits filed as inhibitors. AID 504832. P. falciparum luciferase growth in erythrocytes, 48 h
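Luminescence readout; reporter = integrated firefly luciferase in P. falciparum. RBC culture at 2% hematocrit, 0.1% parasitemia final, 37 C/5% CO2; decreased signal taken as growth inhibition.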
Pf growth 96h = inhibits malaria parasite growth, 96 h. AID 504834. Potency, µM (highest dose often 28.7 µM), hits mostly inhibitors. P. falciparum luciferase reporter growth, 96 h. 320,000 tested, 6.9% active
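Two-generation exposure (96 h) targets delayed-death phenotype. Reporter parasites carrying integrated firefly luciferase, in red cells at 2% hematocrit and 0.05% parasitemia final, kept at 37 C, 5% CO2; luminescence loss indicates inhibition.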
Shiga toxin inh = inhibitors of Shiga toxin in Vero cells. Vero cells, Shiga toxin protein synthesis inhibition reporter. inhibition, % at 38.7 µM. 290,000 tested, 9.2% active. AID 2315; in the data active = inhibition mostly above about 28%, no sharp cut-off; inactive = mostly below about 43%
A number is an active result; i = inactive; ? = inconclusive; nt = not tested or not shown; [ ] = dose if it differs, or a comment. Compounds with a hit are over-represented: about 21% of the library has one in this group of screens. Unless noted, calls come from the whole dose curve; as a rule, active = well fitted inhibition curve with a large enough effect; inconclusive = small, poorly fitted or top-dose-only effect, or another doubt; inactive = no such curve, though single readings can be large or run the other way.

SMILES	CHX counter	NS1 inh	Pf growth 48h	Pf growth 96h	Shiga toxin inh
Cc1cc(C)n(-c2nc(C(=O)O)cs2)n1	i	nt	i	i	i
COc1cc(/C=C/c2ccc3cccc(O)c3n2)cc(Br)c1OC	78.3	i	?	?	163.7
O=C(NCc1ccccc1)C1=C[C@@H](c2csc3ccccc23)C[C@@H](OCCCCO)O1	i	i	?	?	i
O=C(NCCCCc1ccccc1)C1CC(c2cccc(F)c2)=NO1 (stereo not given)	i	i	i	i	i
Cc1ccc(NC(=O)Cc2nc(CSc3nnc(-c4ccc5c(c4)OCO5)o3)cs2)cc1	i	i	i	3.7µM	98
CC(C)=CCOc1ccc2ccc(=O)oc2c1	21	i	i	i	35
COc1ccc(C2SCC(=O)N2c2nc3ccccc3s2)cc1 (stereo not given)	42	i	i	i	111
Cc1cnc(NC(=O)c2ccc3c(c2)C(=O)N(Cc2ccco2)C3=O)s1	13	i	i	?	i
COc1ccc(-c2nnc(SCCC(=O)O)n2-c2ccccc2)cc1	i	i	i	nt	i
CC(=O)Nc1ccc(N2CCN(Cc3ccccc3)CC2)cc1	i	i	i[0.00184 µM]	i	i
O=[N+]([O-])c1cccc(/C=C/c2nc3ccc([N+](=O)[O-])cc3[nH]2)c1	19	i	2.9µM	2.3µM	i
COc1cccc(OCc2cc(C(=O)N3CCN(c4ccccc4OC)CC3)no2)c1	28.7	i	i	i	69.7
CCCOc1ccc(CSC2=NCCN2)cc1[N+](=O)[O-]	i	i	14.7µM	?	i
O=C(COC(=O)c1ccccc1)Nc1cccc(S(=O)(=O)N2CCCCC2)c1	nt	nt	?	i	nt
COc1ccc(/C=C2\N=C(c3ccccc3Cl)NC2=O)cc1	34	i	i	i	i
COc1ccc(/C=N/NC(=O)CSc2ccccn2)cc1OC	23	i	i	i	30
COc1cc(C2C(C#N)=C(N)OC3=C2C(=O)CC(C)(C)C3)cc([N+](=O)[O-])c1O (stereo not given)	i	i	i	i	i
COc1ccc(NC(=O)CC2C(=O)N(c3ccc(OC)cc3)C(=O)N2Cc2ccc(OC)c(OC)c2)cc1 (stereo not given)	i	i	?	i	i
COc1ccc(-c2nnc3c4ccccc4c(C)nn23)cc1	28.1	i	?	i	i
Cc1ccc(C(C)C)c(OCCCN(C)Cc2ccccc2)c1	i	i	13µM	?	i
Cc1c(Cl)cccc1NC(=S)NCCc1ccc(C(F)(F)F)cc1	i	nt	6.6µM	13µM	i
CC(C)(C)NCCOc1ccc2ccccc2c1	i	i	i	i	i
C[C@H](NS(=O)(=O)c1ccccc1)C(=O)OCC(=O)NC(=O)Nc1ccc2c(c1)OCCO2	74	i	i	i	86
COC(=O)CCNS(=O)(=O)c1ccc2ccccc2c1	i	i	i	i	i
CS(=O)(=O)N(CC(=O)NCC1CCCO1)c1cccc(Cl)c1 (stereo not given)	15	i	?	i	i
SMILES	CHX counter	NS1 inh	Pf growth 48h	Pf growth 96h	Shiga toxin inh
Clc1cc(Cl)c(Cl)cc1Cl	nt	nt	i	i	nt
COc1cc(/C=C/c2ccc3cccc(O)c3n2)cc(Cl)c1OC	52.2	i	i[0.00184 µM]	3.7µM	126.8
CC(=O)Nc1cc(S(=O)(=O)C(F)(F)F)ccc1Cl	i	i	i	nt	i
COCC(C)NC(=O)C1CC(c2cccc(Br)c2)=NO1 (stereo not given)	i	i	i	i	i
CCO[C@H]1OC(C(=O)Nc2ccccc2)=C[C@@H](c2cn(C(C)=O)c3ccccc23)[C@@H]1CCCO	i	i	?	?	i
Nc1ccc2nc(-c3cccs3)[nH]c2c1	20	i	i	i	52
COc1cc(OC)cc(-c2nc3ccccc3c(=O)n2OC(=O)c2ccc(C)c(C)c2)c1	i	i	i	?	i
C=CCc1cc(Cl)ccc1OCCOCCNC(C)(C)C	i	i	13µM	i	i
CSc1cccc(CNC(=O)C2CCC(=O)N(CC3CCCCC3)C2)c1 (stereo not given)	i	i	i	?	i
C=CCc1cc(Cl)ccc1OCCOCCN(C)C	i	i	?	i	i
CCN(CC)c1ccc(NC(=O)CCN2C(=O)c3ccccc3S2(=O)=O)c(C)c1	nt	nt	i	i	nt

Screening results: PubChem, National Center for Advancing Translational Sciences (NCATS)
